Unmarked numbers belong to inactive results.
The molecules below were run on Madurella mycetomatis MM55 (assay: percent growth relative to solvent control; higher = less inhibition, active = 20 or less). Conditions: 100 µM; 7 days.
With `C[C@H](C(N)=O)N1CCCC[C@@H]1c1ccc(OCc2cccc(F)c2)cc1` the percent growth was 92%. Work on `CC(=O)NC[C@@H]1CN(c2ccc(N3CCOCC3)c(F)c2)C(=O)O1` yielded a percent growth of 107%. For `N=C(N)c1ccc(OCCCCCOc2ccc(C(=N)N)cc2)cc1`, the percent growth was 48.7%. In the case of `CN1CCN(c2nccc3nc(-c4ccc(F)c(F)c4)[nH]c23)CC1`, the percent growth is reported as 52.1%. `C[C@H]1c2cccc(O)c2C(=O)C2=C(O)[C@]3(O)C(=O)C(C(N)=O)=C(O)[C@@H](N(C)C)[C@@H]3[C@@H](O)[C@@H]21` gave a percent growth of 121%. In the case of `Cc1nn(C)cc1C(C)Nc1nncc(-c2ccc(C(F)(F)F)cc2)n1` (centres undefined), the percent growth is reported as 61.9%. Molecule `COc1ccc(Cn2cnc3c(-c4ccco4)nc(Cl)nc32)cc1` has a percent growth of 82.7%. Molecule `CC(C)(C)C(=O)N(CCCCCCN1C[C@H](O)[C@@H](O)[C@H](O)[C@H]1CO)C1CCCCCC1` has a percent growth of 86.6%. With `COc1ccc2nccc(NC(=O)C3CCN(CCc4ccc(Cl)cc4)CC3)c2n1` the percent growth was 48.8%. `O=C(Cn1ccnc1[N+](=O)[O-])NCc1ccccc1` gave a percent growth of 129%. For `O=C(C1CCN(c2nnc(-n3cccc3)s2)CC1)N1CCC(Cc2ccccc2)CC1`, the percent growth was 108%. `Cn1ncc2c(N3CCOCC3)nc(NCCc3c[nH]c4ccccc34)nc21` gave a percent growth of 37.3%. With `COc1cc(C2=NCCN2)ccc1-c1cn(-c2cccc(C3=NCCN3)c2)nn1` the percent growth was 61%. `Cc1cc2nc(NC(=O)C(C)(C)C)nc(Cl)c2n1Cc1ccc(Cl)cc1` gave a percent growth of 82.9%. Molecule `CC1CC1C(=O)NC1CCN(CC2(c3ccccc3)CCCCC2)CC1` (centres undefined) has a percent growth of 92.9%. Work on `NCC(=O)N1CCn2c(nc(-c3ccccc3)c2Nc2ccc3c(c2)OCO3)C1` yielded a percent growth of 157%. `COC(=O)c1c(NC(=O)c2cc3ccccc3oc2=O)sc2c1CCN(Cc1ccccc1)C2` gave a percent growth of 111%. In the case of `CCc1ccc([C@@H]2C[C@H](C(F)(F)F)n3ncc(C(=O)NCc4ccc(OC)cc4)c3N2)cc1`, the percent growth is reported as 60.8%. `O=C(OCc1ccccc1)N1CCC(c2cc(-c3ccncc3)c(-c3ccc(F)cc3)[nH]2)CC1` was tested, and the percent growth was 117%. For `Nc1ccc2ncnc(Nc3ccc(OCc4cccc(F)c4)c(Cl)c3)c2c1`, the percent growth was 92.1%. `CC(C)C(C(=O)Nc1ccc(S(=O)(=O)N(C)C)cc1)c1ccc(Cl)cc1` (centres undefined) gave a percent growth of 121%. `COc1ccc(C2(C(=O)Nc3ccc(Br)cc3)CCCC2)cc1` was tested, and the percent growth was 56.2%. Molecule `COc1ccc(Nc2ccccc2NC(=O)c2ccc(O)nc2)cc1` has a percent growth of 85.8%. Work on `CC(C)(C)OC(=O)N1CCC(Cn2nc(-c3cnc4ccccc4c3)c3c(N)ncnc32)CC1` yielded a percent growth of 99.2%. With `O=C(NCc1ccoc1)N1CCN(Cc2ccc3c(c2)OCO3)CC1` the percent growth was 92.5%. Work on `CS(=O)(=O)c1ccccc1C(=O)N(Cc1ccccc1)c1ccccc1` yielded a percent growth of 91%. With `CCN(CC)CCCN1CCN(C(=O)c2cccc(-c3noc(C(F)(F)F)n3)c2)CC1` the percent growth was 118%. `Cc1cc(NC(=O)c2ccc(S(=O)(=O)N(Cc3ccccc3)C(C)C)cc2)no1` gave a percent growth of 92.5%. `O=C(Nc1nc(-c2ccccn2)cs1)C1CC1c1ccccc1F` (centres undefined) was tested, and the percent growth was 46.7%. `O=S(=O)(c1ccc(Cl)cc1)N1CCN(C(=S)NCc2ccco2)CC1` was tested, and the percent growth was 151%. In the case of `O=C(CN1CCOCC1)Nc1ccc2ncnc(Nc3ccc(OCc4cccc(F)c4)c(Cl)c3)c2c1`, the percent growth is reported as 79.4%. `CCC(NC(=O)c1ccccc1NC(=O)c1ccc(C)cc1)C(=O)OC` (centres undefined) was tested, and the percent growth was 98.3%. Work on `Cc1cccnc1NC(=O)c1cccc(OCc2c(C)noc2C)c1` yielded a percent growth of 85.1%. For `Cc1cc(Cl)c(S(=O)(=O)N2CCCC2)cc1OCC(=O)NC1CCCCC1`, the percent growth was 104%. Molecule `O=C(NCCc1ccn(-c2ccccc2)n1)C1CCCCC1` has a percent growth of 49.1%. `O=C(NCCN1CCCC1)c1cc(NCCN2CCOCC2)nc2ccc(Cl)cc12` was tested, and the percent growth was 85.5%. In the case of `Cc1ccc2cc(C3NC(=O)c4ccccc4N3)c(Cl)nc2c1` (centres undefined), the percent growth is reported as 139%. `COc1ccc(-c2nc(-c3cccc(NC(=O)Cc4ccc(F)cc4)c3)no2)cc1OC` gave a percent growth of 95%. `CCOc1ccccc1NC(C)C(=O)Nc1cc(C(F)(F)F)ccc1N1CCOCC1` (centres undefined) was tested, and the percent growth was 76.7%.

— the supplement of paper PMC5940239
